Nrf2 inh – inhibitors of Nrf2 signaling; Potency, µM (series often up to 46 µM), without a hit: at the highest dose activity change, negative = inhibition, most hits filed as inhibitors; A549 ARE-Fluc reporter, luciferase luminescence, 18-24 h; 360,000 tested, 2.1% active; AID 504444; note: potency is the fitted concentration of half-maximal effect; % is set by controls: 0 for no effect and ±100 for the full control effect; nearly all actives have a fitted effect of over 60% in size
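Nrf2 function is reported as luminescence of an ARE-controlled luciferase in A549 cells. Compounds were tested at several concentrations, and a CellTiter-Fluor read on the same wells flagged cytotoxicity.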
IL2 activator – activators of IL-2; IL-2 activation reporter assay, cell-based qHTS; stimulated with anti-CD3/CD4/CD28 beads; in transgenic mouse T cells; 360,000 tested, 0.065% active; AID 652025; activation, % (series mostly up to about 46 µM); in the data active = activation above about 50%; inconclusive = mostly about 30% to 49%; note: 0% is about no effect
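First, unstimulated transgenic mouse T cells were exposed to compound for 60 min. Next, anti-CD3/anti-CD4-coated beads with anti-CD28 were added. Finally, after 18 h at 37 degrees C, EGFP and DsRed were imaged.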
Nrf2 activator – activators of Nrf2 (ARE) signaling; AREc32 ARE-luciferase reporter (MCF7-derived line), luminescence, 24 h; Potency, µM (series often up to 46.1 µM), inactives show top-dose activation, most hits filed as activators; 410,000 tested, 0.31% active; AID 624171; note: potency is the fitted concentration of half-maximal effect; % of control where 0% means no effect; nearly all actives have a fitted effect of over 65% in size
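AREc32 cells carrying an ARE-driven firefly luciferase, 1000 cells/well in OPTI-MEM with 5% FBS, dosed after overnight attachment and incubated 24 hr at 37 deg C. Steady-Glo luminescence read after 30 min at RT.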
A549 tox – A549 cytotoxicity, counter-screen for Nrf2 inhibitors | A549 ARE-Fluc cells, CellTiter-Fluor viability, 18-24 h | AID 504648 | Potency, µM (series often up to 46 µM), without a hit: at the top dose activity change, negative = cytotoxicity, actives largely listed as inhibitors | 390,000 tested, 0.16% active; note: potency is the fitted concentration of half-maximal effect; % is set by controls: 0 for no effect and ±100 for the full control effect
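A549 ARE_Fluc cells in 5% FBS OPTI-MEM were exposed to compounds in concentration-response for 18-24 h at 37 deg C. Viability was read by CellTiter-Fluor fluorescence (Ex 405/Em 525) after 30 min, before the luciferase read.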
Numbers without * were called inactive; u = inconclusive; x = no result given; [ ] = another dose, or the depositor's remark. Only some compounds are listed: those with a hit (about 2.3% of all), similar ones and a draw of the others. Unless noted, calls come from the whole dose curve; as a rule, active = well fitted curve in the direction sought with a large enough effect; inconclusive = small, poorly fitted or top-dose-only effect, or another doubt; inactive = no such curve, though single readings can be large; an effect the other way counts as inactive or inconclusive.

SMILES	Nrf2 inh	IL2 activator	Nrf2 activator	A549 tox
O=C(Nc1ccc(Oc2cccc(C(F)(F)F)c2)nc1)c1cccs1	16µM*	1	0%	1%
Cc1nn(Cc2c(Cl)cccc2Cl)c(C)c1NC(=O)c1sc2ccccc2c1Cl	u	-2	0%	-22%
O=C(CCl)N1CCN2C(=O)c3ccccc3C12c1ccc(Cl)cc1 (stereo not given)	-18%	-1	u	1%
OCc1c[nH]c2ccccc12	16%	0	4%	-9%
COc1ccc(NC(=O)c2ccco2)cc1NC(=O)COc1ccccc1Cl	-3%	x	4%	1%
Brc1cccc(-c2nnc(-c3ccccc3)o2)c1	u	0	3.2µM*	7%
Cc1ccc(NS(=O)(=O)c2cc3c(cc2-c2cn[nH]c2)NC(=O)CO3)cc1C	-20%	x	x	-1%
O=C(Nc1ccc2[nH]c3c(c2c1)CCCC3)c1ccco1	u	0	13µM*	-7%
Cc1ccc(C(=O)n2nc(-c3ccco3)nc2NCc2cccs2)cc1	8.2µM*	x	0%	-5%
Cc1ccc(SCc2ccc(C(=O)Nc3cc([N+](=O)[O-])ccc3C)cc2)cc1	15µM*	0	0%	-9%
CCOc1ccc(-n2nc(CO)c(C(=O)NCc3cccc(OC)c3)n2)cc1	u	x	6%	-11%
O=C(NCc1cccs1)c1ccc(CSc2nc3cccnc3n2Cc2ccc(F)cc2)cc1	18µM*	x	1%	-19%
Cc1ccc(NC(=O)CSc2nnc(C3CC3)n2C)cc1S(=O)(=O)N1CCCCC1	15µM*	-1	0%	-12%
CCOc1ccc(/C=C/[N+](=O)[O-])c2ccccc12	26µM*	-5	9%	u
COc1ccc(-c2cn3c(n2)sc2cc(C(=O)Nc4ccc(C)c(C)c4)ccc23)cc1	-26%	x	1%	0%
C=C1C(=O)OC2CC1C(O)CC(C)=CCCC(C)=CC(O)CC2C (stereo not given)	9.2µM*	-8	u	15µM*
CCCCOc1cccc(C(=O)Nc2cc(NC(=O)c3ccco3)ccc2OC)c1	23µM*	x	4%	-11%
O=C(CCNC(=O)c1ccc([N+](=O)[O-])cc1)Nc1ccc(Cl)c(S(=O)(=O)N2CCOCC2)c1	23µM*	2	5%	2%
CCc1ccccc1NC(=O)c1ccc(=O)n(Cc2ccc(F)cc2)c1	x	x	1%	2%
CCCN1C(C(=O)c2ccccc2)=C(OC(=O)COc2ccc(C)cc2)c2ccccc2S1(=O)=O	18µM*	x	-2%	u
CCCSC1=C(C#N)C(c2ccc(OC)cc2)C2=C(CC(C)(C)CC2=O)N1 (stereo not given)	23µM*	-3	0%	-29%
O=S(=O)(c1ccc(Cl)cc1)N1CCN(c2ncnc3sccc23)CC1	21µM*	-5	3%	-6%
O=C(N/C=N/OCc1ccc(Cl)cc1Cl)NOCc1c(Cl)cccc1Cl	26µM*	-1	0%	-19%
CC(C)(C)OC(=O)CC(=O)NNC(=O)c1cc2ccccc2[nH]1	-15%	x	x	-6%
CCn1ccc2cc(S(=O)(=O)N3CCC(C(=O)NCC(C)c4ccccc4)CC3)ccc21 (stereo not given)	x	x	3%	-3%
SMILES	Nrf2 inh	IL2 activator	Nrf2 activator	A549 tox
Cc1ccc2cc(C#N)c(NCCNC(=S)NCCCN(C)C)nc2c1C	11%	-3	0%	5%
COC1=C(Nc2ccc(C)cc2)C(=O)c2ccccc2C1=O	16µM*	-3	1%	u
CCc1ccc(NS(=O)(=O)c2ccc(OC)c3ncccc23)cc1	4%	3	0%	-1%
Cc1ccc(CNS(=O)(=O)c2cc3c(cc2Cl)NC(=O)CO3)o1	x	x	6%	3%
CC1CCC2(CC1)NC(=O)N(CC(=O)Nc1cccc(S(=O)(=O)N3CCCC3)c1)C2=O (stereo not given)	5.2µM*	0	0%	-1%
Cc1ccc(NC(=O)c2cc(S(=O)(=O)NCCC3=CCCCC3)ccc2F)cc1F	10µM*	-1	0%	u
O=C(COc1ccc(-c2nnc(N3CCCCC3)c3ccccc23)cc1)N1CCCCC1	u	-1	3%	-19%

Screening results as filed in PubChem.
